Reference: PubChem BioAssay (NCI)
Compounds without any hit were thinned out: in the full panel of roughly 83,000, 20% have a hit.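 The endpoint reported here, percent growth, reads 100 for growth as untreated, 0 for no net growth and -100 for all cells dead.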 A number with no mark means an inactive call. Calls of active or inactive are those of the source. The calls were made as follows: active = growth percent below 10; inactive = the rest.

Legend:
Experiment in all cases: NCI-60 one-dose screen, 48 h (100 = growth as untreated, 0 = no growth, -100 = all killed)
Conditions in all cases: 10 µM unless noted
SK-MEL-2 melanoma = tested on: SK-MEL-2 melanoma
EKVX NSCLC = tested on: EKVX NSCLC
SN12C renal = tested on: SN12C renal
UO-31 renal = tested on: UO-31 renal
TK-10 renal = tested on: TK-10 renal
ACHN renal = tested on: ACHN renal
CAKI-1 renal = tested on: CAKI-1 renal
A498 renal = tested on: A498 renal
CCRF-CEM leukemia = tested on: CCRF-CEM leukemia
MOLT-4 leukemia = tested on: MOLT-4 leukemia

SMILES: COc1cccc(-c2nc3sccn3c2-c2ccnc(NCCNS(=O)(=O)c3cccc(Cl)c3)c2)c1
- growth (SK-MEL-2 melanoma): 51.8%
- growth (EKVX NSCLC): 45.8%
- growth (SN12C renal): 36.3%
- growth (UO-31 renal): 12.9%
- growth (TK-10 renal): 59.7%
- growth (ACHN renal): 30.5%
- growth (CAKI-1 renal): 25.9%
- growth (A498 renal): 44.1%
- growth (CCRF-CEM leukemia): 24%
- growth (MOLT-4 leukemia): 30.4%

SMILES: CS(=O)(=O)c1ccc(Nc2nc(N[C@H]3CCCC[C@H]3N)nc3cc[nH]c(=O)c23)cc1
- growth (SK-MEL-2 melanoma): -40% (active)
- growth (EKVX NSCLC): 13.5%
- growth (SN12C renal): 3.77% (active)
- growth (UO-31 renal): 108%
- growth (TK-10 renal): 44.6%
- growth (ACHN renal): 95.2%
- growth (CAKI-1 renal): 90.7%
- growth (A498 renal): 51.8%
- growth (CCRF-CEM leukemia): 3.99% (active)
- growth (MOLT-4 leukemia): 3.74% (active)

SMILES: CC/C=C\C[C@H](O)C/C=C1/C(=O)C=C[C@@H]1C/C=C\CCCC(=O)OC
- growth (SK-MEL-2 melanoma): -2.28% (active)
- growth (EKVX NSCLC): 35.5%
- growth (SN12C renal): -7.19% (active)
- growth (UO-31 renal): -75.1% (active)
- growth (TK-10 renal): -1.5% (active)
- growth (ACHN renal): -57.5% (active)
- growth (CAKI-1 renal): -15.6% (active)
- growth (A498 renal): 103%
- growth (MOLT-4 leukemia): -6.76% (active)

SMILES: COc1c(CCC[P+](c2ccccc2)(c2ccccc2)c2ccccc2)cc2c(c1OC)OCO2
- growth (SK-MEL-2 melanoma): -24.2% (active)
- growth (EKVX NSCLC): 15.6%
- growth (SN12C renal): 2.66% (active)
- growth (UO-31 renal): 86.6%
- growth (TK-10 renal): 2.13% (active)
- growth (ACHN renal): 55.6%
- growth (CAKI-1 renal): 31.9%
- growth (A498 renal): -9.74% (active)
- growth (CCRF-CEM leukemia): 29.7%
- growth (MOLT-4 leukemia): 33.3%

SMILES: CCN(CC)CCCNc1ccc(Nc2ccc(OC)cc2)cc1
- growth (SK-MEL-2 melanoma): 108%
- growth (EKVX NSCLC): 81.1%
- growth (SN12C renal): 92.3%
- growth (UO-31 renal): 48%
- growth (TK-10 renal): 88.2%
- growth (ACHN renal): 94.1%
- growth (CAKI-1 renal): 84.5%
- growth (A498 renal): 55.3%
- growth (MOLT-4 leukemia): 32.7%

SMILES: Cc1ccc(-c2cc(-c3ccccc3C)[nH]c(=O)c2C#N)s1
- growth (SK-MEL-2 melanoma): 110%
- growth (EKVX NSCLC): 96.9%
- growth (SN12C renal): 91.8%
- growth (UO-31 renal): 71.7%
- growth (TK-10 renal): 92.1%
- growth (ACHN renal): 90.7%
- growth (CAKI-1 renal): 82.9%
- growth (A498 renal): 77.5%
- growth (MOLT-4 leukemia): 93.3%

SMILES: Cc1cc[c-]cc1.Fc1c[c-]c(-c2ccccn2)c(F)c1.[Pt+2].c1ccc(P(C[PH+](c2ccccc2)c2ccccc2)c2ccccc2)cc1
- growth (SK-MEL-2 melanoma): 4.88% (active)
- growth (EKVX NSCLC): 7.66% (active)
- growth (SN12C renal): 6.18% (active)
- growth (UO-31 renal): 11.4%
- growth (TK-10 renal): 31.5%
- growth (ACHN renal): -1.88% (active)
- growth (CAKI-1 renal): 0.998% (active)
- growth (A498 renal): 9.17% (active)
- growth (MOLT-4 leukemia): 10.7%

SMILES: O=c1c2c3c(sc2n2c(-c4cn(-c5ccccc5)nc4-c4ccc(Cl)cc4)nnc2n1Cc1ccccc1)CCCC3
- growth (SK-MEL-2 melanoma): 97.8%
- growth (EKVX NSCLC): 87.1%
- growth (SN12C renal): 91.2%
- growth (UO-31 renal): 4.67% (active)
- growth (TK-10 renal): 107%
- growth (ACHN renal): 99.2%
- growth (CAKI-1 renal): 100%
- growth (A498 renal): 100%
- growth (CCRF-CEM leukemia): 81.1%
- growth (MOLT-4 leukemia): 85.4%

SMILES: Cc1ccc(C(=O)COc2cccc(/C=C3\Oc4ccccc4C3=O)c2)cc1
- growth (SK-MEL-2 melanoma): 105%
- growth (EKVX NSCLC): 97.1%
- growth (SN12C renal): 105%
- growth (UO-31 renal): -37.1% (active)
- growth (TK-10 renal): 114%
- growth (ACHN renal): 97.6%
- growth (CAKI-1 renal): 47.6%
- growth (A498 renal): 147%
- growth (MOLT-4 leukemia): 73.8%

SMILES: O=C(O)c1ccc2c(c1)CCC2
- growth (SK-MEL-2 melanoma): 95.8%
- growth (EKVX NSCLC): 117%
- growth (SN12C renal): 103%
- growth (UO-31 renal): 94.4%
- growth (TK-10 renal): 107%
- growth (ACHN renal): 104%
- growth (CAKI-1 renal): 101%
- growth (A498 renal): 139%
- growth (MOLT-4 leukemia): 91.1%

SMILES: COc1nc(N(C)O)nc(N(C)O)n1
- growth (SK-MEL-2 melanoma): 70.9%
- growth (EKVX NSCLC): 31.2%
- growth (SN12C renal): 42.5%
- growth (UO-31 renal): 36.9%
- growth (TK-10 renal): 32.5%
- growth (ACHN renal): 11.2%
- growth (CAKI-1 renal): 36.3%
- growth (A498 renal): 76.7%
- growth (CCRF-CEM leukemia): 14.4%
- growth (MOLT-4 leukemia): 35.7%

SMILES: N#C/C(=C\c1ccc(Br)cc1)n1nnc2cc(F)c(F)cc21
- growth (SK-MEL-2 melanoma): 29.5%
- growth (EKVX NSCLC): 69.8%
- growth (SN12C renal): 17%
- growth (UO-31 renal): 33.9%
- growth (TK-10 renal): 32.1%
- growth (ACHN renal): 24%
- growth (CAKI-1 renal): 22.9%
- growth (A498 renal): 26.8%
- growth (MOLT-4 leukemia): 1.95% (active)

SMILES: COc1ccccc1NC(=O)N/C(N)=N/c1nc2ccccc2s1
- growth (SK-MEL-2 melanoma): 48.6%
- growth (EKVX NSCLC): 53.2%
- growth (SN12C renal): 37.1%
- growth (UO-31 renal): 52.9%
- growth (TK-10 renal): 59.3%
- growth (ACHN renal): 42.2%
- growth (CAKI-1 renal): 36.4%
- growth (A498 renal): -10.5% (active)
- growth (MOLT-4 leukemia): 15.4%

SMILES: CCCCCCN(CCCCCC)c1ccc(/C=C2/SC(=O)N(c3nc(N4CCCC4)nc(N4CCCC4)n3)C2=O)c(C)c1
- growth (SK-MEL-2 melanoma): 53.9%
- growth (EKVX NSCLC): 87.2%
- growth (SN12C renal): 59.9%
- growth (UO-31 renal): 52.9%
- growth (TK-10 renal): 85.8%
- growth (ACHN renal): 68.5%
- growth (CAKI-1 renal): 82.5%
- growth (A498 renal): 60.9%
- growth (CCRF-CEM leukemia): 54.1%
- growth (MOLT-4 leukemia): 38.1%
